# Measurements from the supplement of paper PMC9694430.
# Structures can show the parent of a compound that is named as a salt.
# System: T1, LOC_OS06G22820-cb001
# T1 sequence (whole entry): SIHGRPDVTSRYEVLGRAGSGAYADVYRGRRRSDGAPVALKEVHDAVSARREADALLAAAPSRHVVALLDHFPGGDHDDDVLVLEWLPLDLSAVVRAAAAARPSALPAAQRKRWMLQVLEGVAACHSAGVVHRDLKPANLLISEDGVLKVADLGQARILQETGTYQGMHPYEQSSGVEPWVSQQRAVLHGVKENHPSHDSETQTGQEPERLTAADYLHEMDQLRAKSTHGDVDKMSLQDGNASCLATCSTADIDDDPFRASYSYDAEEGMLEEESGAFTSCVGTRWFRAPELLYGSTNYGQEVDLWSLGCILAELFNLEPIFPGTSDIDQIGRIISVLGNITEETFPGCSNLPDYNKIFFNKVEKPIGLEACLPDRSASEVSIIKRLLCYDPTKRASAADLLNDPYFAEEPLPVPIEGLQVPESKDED
# Test: thermal shift delta Tm vs DMSO control; higher = stronger stabilization (binding)
# Conditions: 12.5 µM; protein concentration 2 µM
# Outline: (§1)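 Rice kinase domain constructs were expressed in E. coli, purified, and tested by differential scanning fluorimetry with compound added in DMSO. Each well of a 96-well plate held 19.5 μl of 2 μM kinase in 100 mM potassium phosphate pH 7.5, 150 mM NaCl, 10% glycerol and 5 × SYPRO Orange, and fluorescence was read from 25°C to 95°C at 0.05°C/s. The melting temperature shift is the mean of triplicates, taken against protein with DMSO alone after Boltzmann fitting.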
row,SMILES,thermal shift delta Tm [°C]
1,CN1CCN(Cc2ccc(NC(=O)Nc3ccc(Oc4ccnc(N)n4)cc3)cc2C(F)(F)F)CC1,0.66
2,O=C(NOCCO)c1ccc2cncn2c1Nc1ccc(I)cc1F,0.39
3,CCCCCCCCCCCCc1ccc(S(=O)(=O)Nc2nncs2)cc1,0.75

# System: LOC_OS07G06570-cb004
# Test: as above
# Conditions: 12.5 µM; protein concentration 2 µM
# Outline: as §1
row,SMILES,thermal shift delta Tm [°C]
1,CC(C)(C)c1cnc(CSc2cnc(NC(=O)C3CCNCC3)s2)o1,0.7
2,CN(C)C/C=C/C(=O)Nc1cc2c(Nc3ccc(F)c(Cl)c3)ncnc2cc1O[C@H]1CCOC1 [Afatinib (BIBW2992) Dimaleate],1.27
3,O=C1c2c(O)cc(O)cc2OC(c2ccc(O)c(O)c2)C1O (stereo not given) [Taxifolin (Dihydroquercetin)],0.96
4,CCN(CC)CCNC(=O)c1c(C)[nH]c(/C=C2\C(=O)Nc3ccc(F)cc32)c1C [Sunitinib Malate],0.48
5,COc1cc(Nc2ncc(F)c(Nc3ccc4c(n3)N(COP(=O)(O)O)C(=O)C(C)(C)O4)n2)cc(OC)c1OC [Fostamatinib (R788)],0.55
6,CC(C)(C)c1nc(-c2ccc(NC(=O)Nc3cccc(C(F)(F)F)c3)c3ccccc23)c2c(N)nccn12 [kira6],0.73
7,CNC(=O)c1cc(Oc2ccc(NC(=O)Nc3ccc(Cl)c(C(F)(F)F)c3)cc2)ccn1 [Sorafenib Tosylate],1.66
8,CC(=O)Nc1nc(C)c(-c2ccc(Cl)c(S(=O)(=O)NCCO)c2)s1,0.81
9,CCc1nc(-c2cccc(C)c2)c(-c2ccnc(NC(=O)c3ccccc3)c2)s1,1.16
10,C[C@@]1(C(=O)Nc2ccc(F)nc2)CCCN1c1nc(Nc2cc(C3CC3)n[nH]2)c2cccn2n1,1.23
11,COc1ccc(Cl)cc1NC(=O)Nc1cc(C)nc2ccccc12,0.61
12,C=CC(=O)Nc1cccc(Nc2nc(Nc3ccc(OCCOC)cc3)ncc2F)c1,0.79
13,CC(C)c1c2cc(-c3ccnc(NC4CCC(NC5CCOCC5)CC4)n3)ccc2nn1C (stereo not given),1.62
14,C[C@H]1CNC(=O)c2cnn3ccc(nc23)N[C@H](C)c2cc(F)ccc2O1,1.57
15,Cn1cc(-c2ccc3c(c2)CCN3C(=O)Cc2cccc(C(F)(F)F)c2)c2c(N)ncnc21,0.97
16,Cn1c(=O)c(F)c(Nc2ccc(I)cc2F)c2c(=O)n(C[C@@H](O)CO)cnc21,0.33
17,CNC(=O)c1cccc(-c2ccc3c(N4CCOC[C@@H]4C)nc(N4CCOC[C@@H]4C)nc3n2)c1 [Vistusertib (AZD2014)],0.64
18,Cc1nc(Nc2cnn(C3CCNCC3)c2)nc2c1N(C)C(=O)c1cc3ccccc3cc1N2C,0.49
19,COc1cc2/c(=N/c3ccc(Br)cc3F)nc[nH]c2cc1OCC1CCN(C)CC1 [Vandetanib (ZD6474)],4.17

row,SMILES,thermal shift delta Tm [°C]
1,CCn1c(C(=O)N(C2CC2)C2CC2)cc2c3c(ncn3C)c(Nc3cc(C)n(C)n3)nc21,1.49
2,OCCn1cc(-c2cnc3nnn(Cc4ccc5ncccc5c4)c3n2)cn1,0.2
3,N#CC[C@H](C1CCCC1)n1cc(-c2ncnc3[nH]ccc23)cn1,1.16
4,CCn1nc(C2CCN(C(=O)CCO)CC2)nc1-c1cnc(N)c(-c2nnc(C(C)(C)C)o2)n1,0.86
5,CC(C)(C)c1cc(NC(=O)Nc2ccc(Oc3ccnc4[nH]c(=O)cnc34)cc2F)n(-c2ccccc2)n1,1.22
6,CO[C@H]1CC[C@H](N2C(=O)CNc3ncc(-c4ccc(C(C)(C)O)nc4)nc32)CC1,0.79
7,CC[C@@H]1C(=O)N(C)c2cnc(Nc3ccc(C(=O)N[C@H]4CC[C@H](N5CCN(CC6CC6)CC5)CC4)cc3OC)nc2N1C(C)C [Volasertib (BI 6727)],0.62
8,COc1ccc2c(c1)[C@]1(C[C@H]1c1ccc3c(/C=C/c4ccc(CN5C[C@@H](C)O[C@@H](C)C5)cc4)n[nH]c3c1)C(=O)N2,0.63
9,O=C(Nc1nc2cccc(-c3ccc(CN4CCS(=O)(=O)CC4)cc3)n2n1)C1CC1 [Filgotinib (GLPG0634)],0.9
10,CCn1c(-c2nonc2N)nc2c(C#CC(C)(C)O)ncc(OC[C@H]3CCCNC3)c21,0.7
11,Cc1cnc(Nc2ccc(OCCN3CCCC3)cc2)nc1Nc1cccc(S(=O)(=O)NC(C)(C)C)c1,0.27
12,Cc1cc(Nc2cc(N3CCN(C)CC3)nc(/C=C/c3ccccc3)n2)n[nH]1 [ENMD-2076 L-(+)-Tartaric acid],1.73
13,CC#CC(=O)N1CC[C@@H](n2c(=O)n(-c3ccc(Oc4ccccc4)cc3)c3c(N)ncnc32)C1 [ONO-4059 (GS-4059) hydrochloride],0.52
14,CCN1CCN(Cc2ccc(Nc3ncc(F)c(-c4cc(F)c5nc(C)n(C(C)C)c5c4)n3)nc2)CC1,1.14
15,CN(C)C[C@@H]1CCn2cc(c3ccccc32)C2=C(C(=O)NC2=O)c2cn(c3ccccc23)CCO1,2.56
16,CN1CCN(Cc2ccc(NC(=O)Nc3ccc(Oc4ccnc(N)n4)cc3)cc2C(F)(F)F)CC1,0.91
17,O=C(NOCCO)c1ccc2cncn2c1Nc1ccc(I)cc1F,0.35
18,CCCCCCCCCCCCc1ccc(S(=O)(=O)Nc2nncs2)cc1,1.23
